This is a sample that favours compounds with a hit; in the whole collection about 2% have one here.
NPR1 activator: GC-A stimulated cGMP production enhancers – HEK293 GC-A cells, cGMP TR-FRET, EC30 ANP, primary screen; 0% at EC30 ANP, 100% saturating ANP; activation, % at 10 µM; actives 0.14% (n = 370,000); AID 1671463, 2021; in the data active = activation above about 40%
PfG6PD inh: PfG6PD enzyme inhibitors, primary screen, biochemical, fluorescence intensity, uHTS; glucose-6-phosphate dehydrogenase-6-phosphogluconolactonase (Plasmodium falciparum 3D7); PfGluPho enzyme, NADPH resazurin-diaphorase fluorescence; inhibition, % at 20 µM; actives 0.78% (n = 350,000); AID 504690, 2011;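 active = inhibition reaching at least a set limit at 20 µM in the primary screen, cut at about 59% in these data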
Neddylation inh: inhibitors of cullin neddylation, primary screen, biochemical, TR-FRET, uHTS, NAE and Ubc12; inhibition, % at 25 µM; actives 0.58% (n = 360,000); in the data active = inhibition above about 36%
A3G deaminase: APOBEC3G DNA deaminase inhibitors, primary screen, biochemical, fluorescence, single-stranded DNA substrate, uHTS; DNA dC->dU-editing enzyme APOBEC-3G (Homo sapiens), Q9HC16; actives 0.28% (n = 330,000); inhibition, % at 20 µM; AID 493012, 2011; recombinant A3G, ssDNA deamination FAM/TAMRA fluorescence;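 active = inhibition of at least 40% at 20 µM, with no more than 30% in the related APOBEC3A deaminase screen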
NPR2 activator: human GC-B receptor activators, primary screen, HEK293 GC-B cells, cGMP TR-FRET, EC30 CNP; Atrial natriuretic peptide receptor 2 (Homo sapiens), P20594; 0% at EC30 CNP, 100% saturating CNP; activation, % at 10 µM; actives 0.11% (n = 370,000);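 active = activation at 10 µM reaching about 35% in either raw or pattern-adjusted values, limit read from the data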
APOBEC3A inh: APOBEC3A ssDNA deaminase inhibitors, primary screen, selectivity assay for APOBEC3G inhibitor project, biochemical, FAM/TAMRA oligo cleavage fluorescence | DNA dC->dU-editing enzyme APOBEC-3A (Homo sapiens), P31941 | recombinant A3A, FAM/TAMRA ssDNA deamination fluorescence | inhibition, % at 20 µM | actives 0.41% (n = 330,000) | AID 493011, 2011;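 active = at least 40% inhibition at 20 µM here, with at most 30% in a related deaminase screen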
PfG6PD confirm: PfG6PD inhibitors, hit retest, confirmation, biochemical, fluorescence intensity, single concentration | AID 504753, 2011 | shares compounds with PfG6PD inh | actives 34% (n = 2,400) | recombinant PfGluPho, NADPH-diaphorase-resazurin fluorescence | inhibition, % at 20 µM;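 active = inhibition of at least 50% at 20 µM in any single replicate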
Diaphorase 10uM: diaphorase inhibitors and chemical oxidizers, confirmation, counter-screen for P. falciparum G6PD inhibitor project, biochemical, fluorescence intensity, 10 µM NADPH; shares compounds with PfG6PD inh; diaphorase-coupled resazurin reduction, NADPH 10 uM; inhibition, % at 20 µM; actives 39% (n = 820);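 active = average inhibition reaching 50% or more with the compound at 20 µM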;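 also: resorufin red fluorescence formed as diaphorase reduces resazurin using NADPH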
Diaph ctr 30uM: diaphorase inhibitors and chemical oxidizers, confirmation, counter-screen for P. falciparum G6PD inhibitor project, biochemical, fluorescence intensity, 30 µM NADPH | shares compounds with PfG6PD inh | Diaphorase/resazurin coupled assay, resorufin fluorescence | inhibition, % at 20 µM | actives 29% (n = 820);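 active = inhibition averaging 50% or more, tested at 20 µM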
Numbers stand for hits; . = inactive; / = no result shown.

SMILES	NPR1 activator	PfG6PD inh	Neddylation inh	A3G deaminase	NPR2 activator	APOBEC3A inh	PfG6PD confirm	others
C=CCN(CC#CC(=C)C)Cc1ccc(OC)cc1OC	.	/	/	/	.	/	/
C=CCN1C(=O)[C@@H](CC(=O)NCc2cccc3ccccc23)[C@]2(C(=O)OCC)CCCCC/C=C/12	.	/	/	/	.	/	/
CCn1c(O)c(C=Nc2ccccc2)sc1=S	.	68	/	.	.	.	.
COC1(OC)N=C(N)C2(C#N)C(c3ccccc3)NC(C)=CC12C#N (stereo unspecified)	.	.	/	.	.	.	/
CC(C)C(=O)N1CCN(c2ccc(NC(=O)c3ccc4c(c3)OCCO4)cc2Cl)CC1	.	68	.	.	.	.	.
O=C(NCc1ccc(F)c(F)c1)C1CCCN(c2nc3ccccc3o2)C1 (stereo unspecified)	.	/	/	/	.	/	/
Cc1ccc(O)c(C(=O)c2cnn(C(=O)Cc3csc(C)n3)c2)c1	.	.	.	.	.	.	/
CCOC(=O)C1=C(C(=O)OCC)C2N(Cc3ccc(Br)cc3)c3ccccc3[C@@]23C[C@@H](C(=O)OC)N(S(=O)(=O)c2ccc(F)cc2)C3=N1 (stereo partly specified)	.	/	/	/	.	/	/
CCOc1cc(/C=N/O)cc(Br)c1OCC	.	.	.	.	.	.	/
COC(=O)C1CN(Cc2ccc(Cl)cc2)CCS(=O)(=O)N1Cc1cn(Cc2ccccc2)nn1 (stereo unspecified)	.	/	/	/	.	/	/
O=C(c1cccc(I)c1)N1CCC(Oc2cccnc2)CC1	.	/	/	/	.	/	/
CC(Sc1ccc(S(=O)(=O)N2CCOCC2)cn1)C(=O)Nc1ccc(Cl)cc1Cl (stereo unspecified)	.	.	.	.	.	.	/
CN(C)c1ccc(/C=C/c2ccc3c4ccccc4ccc3[n+]2-c2ccccc2)cc1	.	65.6	.	/	.	/	68.4	Diaphorase 10uM=.;Diaph ctr 30uM=.
O=C(OC12CCCN(C1)/C(=C/c1ccc(Cl)cc1)C2)c1cccc(F)c1 (stereo unspecified)	.	/	/	/	.	/	/
CN(C(=O)c1sc2nc(N3CCCC3)c3c(c2c1N)CC(C)(C)OC3)c1ccccc1	.	66	.	.	.	.	.
CC(C)C(=O)N1CCN(c2ccc([N+](=O)[O-])c(NC(C)c3ccccc3)c2)CC1 (stereo unspecified)	.	81	.	.	.	.	.
CC1=NN(c2nc(N)nc(/C(C#N)=C/c3ccc([N+](=O)[O-])o3)n2)C(C)(C)C1	46	69	.	/	41	/	.
Nc1nc(SCC(=O)Nc2ccccc2Sc2ccc(Cl)cc2)n[nH]1	.	110.0	.	.	.	.	77.4	Diaphorase 10uM=73.0;Diaph ctr 30uM=54.4
CCOC(=O)c1ccc(-n2c(N)c(C(=O)NCC3CCCO3)sc2=S)cc1 (stereo unspecified)	.	74	.	.	.	.	53	Diaphorase 10uM=.;Diaph ctr 30uM=.
CCOC(=O)CC[C@H]1CC[C@]2(CCCN(C(=O)c3ccco3)C2)O1	.	/	/	/	.	/	/
Cc1ccc(Cn2nnc3c2-c2ccccc2S(=O)(=O)N(C)C3)cc1	.	/	/	/	.	/	/
Cc1cc(C)c2c(-n3cccc3)c(NC(=O)OC(C)C)sc2n1	.	61.5	.	.	.	.	.
COC(C(=O)Nc1ccc(NC(=O)C(OC)c2ccccc2)cc1)c1ccccc1 (stereo unspecified)	.	.	.	.	.	.	/
CCSc1nnc(Nc2ccc(C)cc2)s1	.	66	.	.	.	.	.
CCCC[C@@H]1C(=O)N2N=Cc3cc4ccccc4cc3[C@H]2N2N=Cc3cc4ccccc4cc3[C@@H]12	.	/	/	/	.	/	/
SMILES	NPR1 activator	PfG6PD inh	Neddylation inh	A3G deaminase	NPR2 activator	APOBEC3A inh	PfG6PD confirm	others
COC(=O)[C@@]1(OC(C)=O)CC(OC(C)=O)[C@H](OC(C)=O)[C@H](OC(C)=O)C1Br (stereo partly specified)	.	/	/	/	.	/	/
Cc1cccc(NC(=O)c2cc3ccccc3o2)c1	.	65.0	.	.	.	.	.
Oc1c(Cl)cc(Cl)cc1C=Nc1cc(C(F)(F)F)ccc1N1CCc2ccccc2C1	.	72.2	.	.	.	.	.
O=C(Nc1ccccc1)c1cn2ccccc2n1	.	.	.	.	.	.	/
Cc1ccc(S(=O)(=O)Nc2ccc3c4c(cccc24)CC3)c(C)c1	.	73.9	.	.	.	.	.
O=[N+]([O-])c1cc(-c2ccc(C(=S)N3CCOCC3)o2)ccc1Cl	.	69.3	.	.	.	.	.
COc1cc(NC2CCCCC2O)c2nc(-c3ccc(Cl)cc3)ccc2c1 (stereo unspecified)	.	61	.	.	.	.	.
CCn1c2ccccc2c2cc(NC(=O)COC(=O)c3cccc(F)c3F)ccc21	.	/	/	/	.	/	/
CCOC(=O)c1cc2c(=O)n3ccccc3nc2n(C(C)C)c1=NC(=O)c1c(-c2ccccc2Cl)noc1C	.	.	/	.	.	.	/
O=C(Cn1sc2ccccc2c1=O)Nc1ccccc1	.	122	.	/	.	/	107	Diaphorase 10uM=.;Diaph ctr 30uM=.
O=C(Nc1ncc([N+](=O)[O-])s1)c1ccc2c(c1)OCO2	.	126	.	.	.	.	87	Diaphorase 10uM=83;Diaph ctr 30uM=78
Cc1ccc2c(CC(=O)O)coc2c1	.	.	.	.	.	.	/
COc1ccc2oc(C(=O)OC(C)C(=O)NC3(C#N)CCCCC3)c(C)c2c1 (stereo unspecified)	.	.	/	.	.	.	/
c1ccc(-c2nc3ccccc3o2)nc1	.	.	.	.	.	.	/
COc1ccc(-c2n[nH]c(C)c2-c2ccc(Cl)cc2)c(O)c1	.	.	.	.	.	.	/
